According to the supplement of paper PMC10338343:
± gives the standard deviation.

Experiments:
[1] = test system: MILI (PIWIL2) piRISC loaded with L1MC piRNA (26 nt); test: pre-steady-state target cleavage rate (min^-1); guide: L1MC piRNA 5'p-UAACUAAAUACUAUGCAAGCUGUAGG; higher = faster piRNA-guided slicing of the target; settings: auxiliary factor: 500 nM mouse GTSF1
In short: (§1)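 The pre-steady-state cleavage rate was obtained by Cleave-'n-Seq with a burst-and-steady-state fit. A transcribed, DNA-blocked target RNA library (0.1 nM) was mixed with 1 nM active affinity-purified piRISC carrying one synthetic guide, with or without 500 nM GTSF1 partner protein, in HEPES–potassium acetate buffer at 33 °C for 0–8 or 0–960 min. Uncleaved targets were sequenced and normalised to depth and to weakly complementary targets, with three trials pooled and k3 capped at 0.0001 min^-1.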

[2] = test system: EfPiwi piRISC loaded with L1MC piRNA (26 nt); test: pre-steady-state target cleavage rate (min^-1); auxiliary factor: 500 nM Ephydatia muelleri Gtsf1; guide: L1MC piRNA 5'p-UAACUAAAUACUAUGCAAGCUGUAGG; MIWI and MILI are mouse PIWI proteins and EfPiwi is from a freshwater sponge; tags in brackets are library labels; higher = faster piRNA-guided slicing of the target
In short: as §1

Sequence	pre-steady-state target cleavage rate [1]	pre-steady-state target cleavage rate [2]
UCCUGGAACAGCUUGCUUAGUAUUUAGUAA	0.238 ± 0.022	0.00393 ± 0.0022
UCCUGGAUCACCUUGCAUAGUAUUUAGAUA	0.111 ± 0.025	0.00551 ± 0.005
UCCUGCUACAGCUUGGAUAGUAUUUUCAAA		0.00307 ± 0.0018
UCCUCCUACAGCUUCCAUUGUAUUUAGUUA	0.0834 ± 0.015	0.00393 ± 0.0019
UCCUCCUACAGCUUGCAUAUUAUUUAGUUA	0.0824 ± 0.011	0.0783 ± 0.025
UCCUCCUUCAGCUUGCAUAGUAUUUUCAAA	0.115 ± 0.022	0.00259 ± 0.0024
UCCUGCUACAGCUUGCAGUAGUAUUUAGUUA	0.00973 ± 0.0053	0.0051 ± 0.0024
UCCUCCUACAGCUUGCAUAGUUUUUAGUAA	0.0743 ± 0.015	0.005 ± 0.0022
UCCUCCUUCAGCUUCCAUAGUAUUUAGUUA	0.0522 ± 0.015	0.00448 ± 0.0019
UCCUGGAACAGCUUGCAUAGUAUUUAGUGA		0.00437 ± 0.002
UCCUCCUACAGCUUGCAUAGAUUUUAGUAA	0.0588 ± 0.015	0.00392 ± 0.0025
UCCUGGAUGUGCAAGCAUAGUAUUUAGAAA	0.0135 ± 0.0052	0.00423 ± 0.0039
UCCUGCUACAGCUUGCAUAGUAUUUAGAUA	0.15 ± 0.029	0.00539 ± 0.0023
UCCUGGAACAGCUUGCAUAGUAAUUAGUUA		0.00814 ± 0.0027
UCCUGGAUGUCGAAGGAUAGUUUUUAGUUA		< 0.0001
UCCUGCUACAGCUUGCAUAGUAUUUUCUAA	0.0874 ± 0.021	0.00646 ± 0.0026
UCCUGGAUGUCGAACGAUACGUAUUUAGUUA		< 0.0001
UCCUGGAUGUCGAACGUUAGUAUGUUAGUUA		< 0.0001
UCCUGGAUCAGCUUCCAUAGUAUUUAGUAA	0.0353 ± 0.0094	0.00347 ± 0.0017
UCCUGGAUGUCGAACGUUAGUAUUUAGAUA		< 0.0001
UCCUGGAACAGCUUGCAUAGUAUUUGUUA	0.0747 ± 0.021	0.00531 ± 0.0019

Sequence	pre-steady-state target cleavage rate [1]	pre-steady-state target cleavage rate [2]
UCCUCCUACAGCUUCCAUAGUAUUUACAAA		0.00265 ± 0.0026
UCCUCCUACUGCUUGCAUACUAUUUAGUUA		0.0106 ± 0.0044
UCCUGGAUGUCGAACCAAAGUAUUUAGUUA		< 0.0001
UCCUGGAACAGCUAGCAUAGUAUUUAGAAA	0.219 ± 0.034	0.00262 ± 0.0023
UCCUCCUACAGCUUGGAUAGAAUUUAGUUA	0.0614 ± 0.015	0.00574 ± 0.0016
UCCUGCUACAGCUUCCAUAGUAUUUUCAAA		0.0032 ± 0.0021
UCCUGGAUGUCCUUGCAUAGUAUUUAAUUA	0.0833 ± 0.017	0.00439 ± 0.003
UCCUGGUACAGCUUGCAUAGUAUUUUCUUA	0.0368 ± 0.016	0.00532 ± 0.0034
UCCUGGUACAGCUUGCAUUGUAUUUAGAUA	0.0565 ± 0.016	0.00292 ± 0.0018
UCCUCCUACAGCUUGCAUAGUAUUAACUUA	0.0722 ± 0.018	0.00459 ± 0.0029
UCCUGCUACAGCUUGCAUAGUAUUUUGAAA	0.112 ± 0.029	0.0045 ± 0.0018
UCCUGGAUGAGCUUCCAUAGUAUUUAGUAA	0.0143 ± 0.0073	0.00253 ± 0.0019
UCCUGGAUGUGCUUGCAUAGUAUUCAGUUA	0.0572 ± 0.015	0.00279 ± 0.0024
UCCUGGAACUGCUUGCAUAGUAUUUUGUUA	0.101 ± 0.017	0.00426 ± 0.0026
UCCUGGAACAGCAUGCAUAGUAUUUUGUUA	0.116 ± 0.017	0.00267 ± 0.0022
UCCUGCUACAGCUUGCAUAGUAUUAAGAAA		0.00481 ± 0.0021
UCCUGCAACAGCUUCCAUAGUAUUUAGUUA		0.00273 ± 0.0014
UCCUCCUACAGCUUACAUAGUAUUUAGUUA		0.106 ± 0.028
UCCUGGAUGUCGAACGUUAGAUUUAGUUA		< 0.0001
UCCUGGAUGUCGUUGGUUAGUAUUUAGUUA		< 0.0001
UCCUGCAACAGCUUGCAUAGUAUUUAGUUA		0.0741 ± 0.018

Sequence	pre-steady-state target cleavage rate [1]	pre-steady-state target cleavage rate [2]
UCCUGCUACAGCUUGCAUUGUAUUUACUUA		0.00271 ± 0.0027
UCCUGGAUGUCGAUGCAUACUAUUAAGUUA		< 0.0001
UCCUGCUACAGCUUGCAUAGUAAAUAGUAA		0.00351 ± 0.0022
UCCUGCUACAGCUUGCAUAGUGAUUUAGUUA		0.00289 ± 0.0028
UCCUGGAACAGCUUCCAUAGUAUUUAGAAA		0.00411 ± 0.0022
UCCUGGUACAGCUUGCAAAGUUUUUAGUUA		0.00245 ± 0.0024
UCCUGGUACAGCAUGCAUAGUAUAUAGUUA		0.00569 ± 0.0031
UCCUGGAUGUGUCUUGCAUAGUAUUUAGUUA		0.113 ± 0.038
UCCUGGAUGUGCUUGCAUAGUAUCUAGUUA		0.00344 ± 0.0024
UCCUGCUACAGGUUGCAUUGUAUUUAGUUA		0.00597 ± 0.0023
UCCUGGUGCAGCUUGCAUAGUAUUUAGUUA		0.0864 ± 0.018
UCCUGGCACAGCUUGCAUAGUAUUUAGUUA		0.0252 ± 0.0092
UCCUCCUACAGUUGCAUAGUAUUUAGUUA		0.0777 ± 0.021
UCCUGCUACAGCUUGCAUAGUUAUUAGAAA		0.00309 ± 0.0025
UCCUGCUACAGCUUGCUUAGUAUUUAGUAA		0.00437 ± 0.0017
UCCUGCUUCAGCUUGCUUAGUAUUUAGUUA		0.0238 ± 0.0068
UCCUGGAUCAGCUGCAUAGUAUUUAGUUA		0.0152 ± 0.0053
UCCUGGAUGUCGAACGUAAUUAUUUAGUUA		< 0.0001
UCCUGGAUGUCGAACGUAAGUAUUUCAGUUA		< 0.0001
